# Reference: ChEMBL document CHEMBL5308541, “MAIP: An Open-Source Tool to Enrich High-Throughput Screening Output and Identify Novel, Druglike Molecules with Antimalarial Activity” (ACS Med Chem Lett, 2023)
# Among all 150,000 compounds or so, about 540 (0.36%) showed an effect of 50% or more. The list comes from a sample in which strong results are over-represented; it also holds similar structures and randomly drawn compounds.
# Tested on: Plasmodium falciparum
# Test: Primary screen in NF54 nanoGlo assay, in single point, at 2uM, 72h; a lower Z score goes with more inhibition
# Format: functional, Erythrocyte
# Conditions: timepoint 72 hour
Compound,% Inhibition [%],Z score
Cc1cccc2c(-c3ccc(N4CCN(C)CC4)nn3)c[nH]c12,-16,2.75
CNC(=O)CN1CCC(Nc2ncnc3ccc(C(C)C)cc23)CC1,2,-0.48
COc1ccc2[nH]cc(C3=CCN(c4ccc5nnc(-c6ccccc6F)n5n4)CC3)c2c1,51,-8.85
Fc1ccccc1-c1nnc2ccc(NCc3ccccc3OC3CCCC3)nn12,-5,0.8
Cc1cccc([C@@H](C)CNC2CCN(CCN3CCOCC3)CC2)c1,-4,0.67
CCCc1cccc(CNC2CCN(C3CCN(C)CC3)CC2)c1,76,-16.27
CN1CCC(N2CCC(NCc3cccc4nsnc34)CC2)CC1,14,-2.08
FC(F)(F)Oc1cccc(CNC2CCN(C3CC3)CC2)c1,-13,2.24
C[C@@H](CNC1CCN(C2CCN(C)CC2)CC1)c1cccc(Cl)c1,97,-17.23
Cn1cc(-c2cncc(C(=O)NC3CCN(c4cccc(F)c4)CC3)c2)cn1,50,-10.8
Cc1cc(N2CC3COCCC3(C(=O)O)C2)nc2ccc(F)cc12 (stereo not drawn),76,-13.26
O=C(c1cccc(OCCc2ccccc2)c1)N1CC2COCCC2(C(=O)O)C1 (stereo not drawn),-3,0.52
Cc1sc2nc(-c3ccccn3)nc(NCCc3nccn3C)c2c1-c1ccccc1,71,-14.01
CCN1CCN(CC2CN(C/C=C/c3ccc(OC)cc3)CC2CO)CC1 (stereo not drawn),-3,0.7
O=C1CN(C2CCN(CC3CCCCC3)CC2)[C@]2(CCOC2)CN1Cc1ccccc1,-8,1.39
Brc1ccc2[nH]c3c(c2c1)CCCC3NC1CCc2[nH]cnc2C1 (stereo not drawn),98,-19.51
CN(C)C1(CNc2nc(C(F)(F)F)nc3cc4c(cc23)OCO4)CCCCCC1,54,-8.21
CN(C)C1(CNc2nc(C(F)(F)F)nc3cc(F)ccc23)CCCCCC1,61,-9.21
CN(C)c1nc(N2CCC(N3CCN(CCO)CC3)CC2)ncc1F,-1,0.13
Cc1ccccc1CN1CCC(CNc2c3c(nc4ccccc24)CCC3)CC1,94,-16.23
C[C@@H](c1cccc(-c2nccc3ncccc23)c1)N1CCCC1,-7,1.08
Cc1cc(N2CCC(NCCc3cnn(-c4ccccc4)c3)CC2)nc(N)n1,-2,0.43
Cc1ccc2nc(CCCNC3CCN(c4cc(C)nc(N)n4)CC3)oc2c1,40,-6.03
Cc1cc(N2CCC(NCCCN3CCCc4ccccc43)CC2)nc(N)n1,53,-8.02
